These results are taken from ChEMBL document CHEMBL1961873, “Compounds: GSK PKIS; Assays: Nanosyn kinase panel” (2012).

A word on the inhibition: it is the change of the read-out against control, counted positive when it falls.

Each structure is given as a SMILES string.

Experiment [1] deals with Dual specificity protein kinase CLK3 (Homo sapiens) (UniProt P49761). The following applies: at 1 µM.
The target of experiment [2] is Dual specificity tyrosine-phosphorylation-regulated kinase 1A (Homo sapiens) (UniProt Q13627). Particulars: at 0.1 µM.
Experiment [3] has the same target. Particulars: at 1 µM.
Experiment [4] concerns the target Dual specificity tyrosine-phosphorylation-regulated kinase 1B (Homo sapiens) (UniProt Q9Y463). Particulars: at 0.1 µM.
Experiment [5] has the same target. Particulars: at 1 µM.
Experiment [6] has as its target T1, Dual specificity tyrosine-phosphorylation-regulated kinase 2 (Homo sapiens) (UniProt Q92630).
T1 sequence (whole entry): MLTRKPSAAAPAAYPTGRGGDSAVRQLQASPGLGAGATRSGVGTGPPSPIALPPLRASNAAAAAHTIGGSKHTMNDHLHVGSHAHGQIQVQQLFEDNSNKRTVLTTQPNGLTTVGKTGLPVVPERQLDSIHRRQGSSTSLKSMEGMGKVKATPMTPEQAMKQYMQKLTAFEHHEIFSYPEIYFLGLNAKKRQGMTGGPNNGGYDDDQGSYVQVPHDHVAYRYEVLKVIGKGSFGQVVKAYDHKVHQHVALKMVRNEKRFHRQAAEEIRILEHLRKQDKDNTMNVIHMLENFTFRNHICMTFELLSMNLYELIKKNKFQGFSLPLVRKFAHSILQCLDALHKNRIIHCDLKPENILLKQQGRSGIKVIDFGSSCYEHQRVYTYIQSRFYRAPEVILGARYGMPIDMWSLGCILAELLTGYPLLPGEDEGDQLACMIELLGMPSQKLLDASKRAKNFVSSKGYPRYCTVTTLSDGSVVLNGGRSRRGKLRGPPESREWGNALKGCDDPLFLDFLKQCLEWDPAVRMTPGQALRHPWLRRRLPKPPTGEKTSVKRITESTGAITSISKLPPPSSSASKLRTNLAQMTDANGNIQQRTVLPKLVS
Particulars: at 0.1 µM.

For experiment [7], the target named is T1, Dual specificity tyrosine-phosphorylation-regulated kinase 2 (Homo sapiens). Particulars: at 1 µM.
Experiment [8] deals with Glycogen synthase kinase-3 alpha (Homo sapiens) (UniProt P49840). Particulars: at 0.1 µM.
Chain of Glycogen synthase kinase-3 alpha (Homo sapiens) (P49840 2-483 limits assumed): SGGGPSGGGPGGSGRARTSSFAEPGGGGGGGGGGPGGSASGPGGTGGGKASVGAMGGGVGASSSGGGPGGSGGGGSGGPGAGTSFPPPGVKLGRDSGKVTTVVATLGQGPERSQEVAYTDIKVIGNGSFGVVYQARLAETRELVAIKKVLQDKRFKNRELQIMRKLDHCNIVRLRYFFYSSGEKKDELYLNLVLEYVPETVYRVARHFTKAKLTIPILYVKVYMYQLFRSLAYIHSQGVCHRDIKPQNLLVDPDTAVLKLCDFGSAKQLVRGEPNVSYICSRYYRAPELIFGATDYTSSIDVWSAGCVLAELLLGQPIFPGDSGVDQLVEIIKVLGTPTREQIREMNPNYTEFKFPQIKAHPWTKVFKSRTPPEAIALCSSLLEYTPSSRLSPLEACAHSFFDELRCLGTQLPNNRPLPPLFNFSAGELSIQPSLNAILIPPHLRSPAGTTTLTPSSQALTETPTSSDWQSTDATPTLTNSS
For experiment [9] the target is unchanged. The following applies: at 1 µM.
For experiment [10], the target named is Glycogen synthase kinase-3 beta (Homo sapiens) (UniProt P49841). The following applies: at 0.1 µM.
Chain of Glycogen synthase kinase-3 beta (Homo sapiens) (P49841 whole entry, looked up): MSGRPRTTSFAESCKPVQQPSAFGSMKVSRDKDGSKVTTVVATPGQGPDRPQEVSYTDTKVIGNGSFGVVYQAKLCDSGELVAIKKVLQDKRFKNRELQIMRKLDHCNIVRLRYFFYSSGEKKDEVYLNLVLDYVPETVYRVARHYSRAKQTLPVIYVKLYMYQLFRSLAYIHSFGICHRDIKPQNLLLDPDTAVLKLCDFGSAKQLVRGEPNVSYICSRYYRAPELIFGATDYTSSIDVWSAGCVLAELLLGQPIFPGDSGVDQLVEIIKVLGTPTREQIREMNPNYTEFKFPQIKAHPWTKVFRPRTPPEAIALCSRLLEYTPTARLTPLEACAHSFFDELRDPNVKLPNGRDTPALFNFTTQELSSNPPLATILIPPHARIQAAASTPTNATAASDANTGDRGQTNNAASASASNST
Experiment [11] shares this target. The following applies: at 1 µM.
Experiment [12] deals with Homeodomain-interacting protein kinase 1 (Homo sapiens) (UniProt Q86Z02). Particulars: at 0.1 µM.
Chain of Homeodomain-interacting protein kinase 1 (Homo sapiens) (Q86Z02 whole entry, looked up): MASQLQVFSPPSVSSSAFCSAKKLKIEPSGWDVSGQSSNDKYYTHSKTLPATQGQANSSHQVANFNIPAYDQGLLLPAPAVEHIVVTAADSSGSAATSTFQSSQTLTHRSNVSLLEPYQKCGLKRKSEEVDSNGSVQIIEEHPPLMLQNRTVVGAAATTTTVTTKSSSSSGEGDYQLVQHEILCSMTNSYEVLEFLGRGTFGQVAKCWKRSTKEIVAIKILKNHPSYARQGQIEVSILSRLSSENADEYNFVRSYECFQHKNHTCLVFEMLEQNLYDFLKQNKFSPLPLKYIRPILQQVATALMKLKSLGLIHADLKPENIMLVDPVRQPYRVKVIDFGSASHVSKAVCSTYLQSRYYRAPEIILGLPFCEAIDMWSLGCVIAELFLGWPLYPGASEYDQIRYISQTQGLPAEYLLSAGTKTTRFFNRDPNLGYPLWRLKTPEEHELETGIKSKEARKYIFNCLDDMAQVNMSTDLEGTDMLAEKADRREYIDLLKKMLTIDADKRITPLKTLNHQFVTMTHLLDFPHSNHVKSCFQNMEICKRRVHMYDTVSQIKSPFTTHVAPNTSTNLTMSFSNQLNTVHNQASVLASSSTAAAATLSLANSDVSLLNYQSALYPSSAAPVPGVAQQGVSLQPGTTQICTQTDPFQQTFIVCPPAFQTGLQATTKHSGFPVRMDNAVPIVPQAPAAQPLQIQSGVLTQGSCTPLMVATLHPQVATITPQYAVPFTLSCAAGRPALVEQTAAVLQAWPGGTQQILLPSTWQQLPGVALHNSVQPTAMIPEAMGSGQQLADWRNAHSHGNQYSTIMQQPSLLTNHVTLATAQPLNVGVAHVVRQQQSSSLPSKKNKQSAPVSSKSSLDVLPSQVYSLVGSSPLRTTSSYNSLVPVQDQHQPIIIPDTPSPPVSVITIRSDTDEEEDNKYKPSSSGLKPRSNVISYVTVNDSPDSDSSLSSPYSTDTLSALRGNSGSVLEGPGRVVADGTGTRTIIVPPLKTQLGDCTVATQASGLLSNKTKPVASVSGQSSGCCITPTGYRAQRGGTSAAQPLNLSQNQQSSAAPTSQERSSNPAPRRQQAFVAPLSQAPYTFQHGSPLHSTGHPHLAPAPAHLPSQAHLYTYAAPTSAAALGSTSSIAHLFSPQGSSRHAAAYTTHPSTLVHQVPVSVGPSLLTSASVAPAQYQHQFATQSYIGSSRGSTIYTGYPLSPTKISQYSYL
The target is the same in experiment [13]. Particulars: at 1 µM.
Experiment [14] concerns the target T2, Homeodomain-interacting protein kinase 4 (Homo sapiens) (UniProt Q8NE63).
T2 sequence (whole entry): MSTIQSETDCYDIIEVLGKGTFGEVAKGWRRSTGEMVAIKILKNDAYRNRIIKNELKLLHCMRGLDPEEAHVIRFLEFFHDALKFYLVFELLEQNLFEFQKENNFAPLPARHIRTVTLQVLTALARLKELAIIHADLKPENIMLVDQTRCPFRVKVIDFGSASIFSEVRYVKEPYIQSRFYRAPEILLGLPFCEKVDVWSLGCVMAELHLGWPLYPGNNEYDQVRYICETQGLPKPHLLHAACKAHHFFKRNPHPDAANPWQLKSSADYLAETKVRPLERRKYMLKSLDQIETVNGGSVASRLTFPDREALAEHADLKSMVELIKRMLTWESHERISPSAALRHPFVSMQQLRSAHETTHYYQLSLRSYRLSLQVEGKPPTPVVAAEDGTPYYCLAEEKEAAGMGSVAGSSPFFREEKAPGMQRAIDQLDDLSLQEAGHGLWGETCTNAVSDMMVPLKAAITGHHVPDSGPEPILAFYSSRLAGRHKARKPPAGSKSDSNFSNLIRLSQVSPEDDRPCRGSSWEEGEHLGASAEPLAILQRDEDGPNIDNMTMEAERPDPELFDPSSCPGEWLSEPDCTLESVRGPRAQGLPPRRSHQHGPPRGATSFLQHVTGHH
Particulars: at 0.1 µM.

For experiment [15], the target named is T2, Homeodomain-interacting protein kinase 4 (Homo sapiens). Particulars: at 1 µM.
Experiment [16] deals with Mitogen-activated protein kinase 9 (Homo sapiens) (UniProt P45984). The following applies: at 0.1 µM.
Chain of Mitogen-activated protein kinase 9 (Homo sapiens) (P45984 whole entry, looked up): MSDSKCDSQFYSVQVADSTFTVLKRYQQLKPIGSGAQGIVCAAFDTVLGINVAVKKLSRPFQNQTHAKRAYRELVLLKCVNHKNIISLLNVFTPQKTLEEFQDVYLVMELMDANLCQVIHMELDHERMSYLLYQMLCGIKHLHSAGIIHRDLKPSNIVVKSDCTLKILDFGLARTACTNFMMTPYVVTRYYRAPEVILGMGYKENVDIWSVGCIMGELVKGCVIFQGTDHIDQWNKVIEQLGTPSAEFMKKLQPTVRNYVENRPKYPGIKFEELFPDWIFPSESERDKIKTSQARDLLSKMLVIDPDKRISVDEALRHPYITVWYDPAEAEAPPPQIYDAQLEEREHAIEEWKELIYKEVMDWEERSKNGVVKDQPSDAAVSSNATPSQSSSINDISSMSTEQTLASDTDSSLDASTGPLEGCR
For experiment [17] the target is unchanged. The following applies: at 1 µM.
Experiment [18] concerns the target Mitogen-activated protein kinase 1 (Homo sapiens) (UniProt P28482). Particulars: at 0.1 µM.
For experiment [19] the target is unchanged. The following applies: at 1 µM.
Experiment [20] addresses Mitogen-activated protein kinase 3 (Homo sapiens) (UniProt P27361). Particulars: at 0.1 µM.

Chain of Dual specificity protein kinase CLK3 (Homo sapiens) (P49761 whole entry, looked up): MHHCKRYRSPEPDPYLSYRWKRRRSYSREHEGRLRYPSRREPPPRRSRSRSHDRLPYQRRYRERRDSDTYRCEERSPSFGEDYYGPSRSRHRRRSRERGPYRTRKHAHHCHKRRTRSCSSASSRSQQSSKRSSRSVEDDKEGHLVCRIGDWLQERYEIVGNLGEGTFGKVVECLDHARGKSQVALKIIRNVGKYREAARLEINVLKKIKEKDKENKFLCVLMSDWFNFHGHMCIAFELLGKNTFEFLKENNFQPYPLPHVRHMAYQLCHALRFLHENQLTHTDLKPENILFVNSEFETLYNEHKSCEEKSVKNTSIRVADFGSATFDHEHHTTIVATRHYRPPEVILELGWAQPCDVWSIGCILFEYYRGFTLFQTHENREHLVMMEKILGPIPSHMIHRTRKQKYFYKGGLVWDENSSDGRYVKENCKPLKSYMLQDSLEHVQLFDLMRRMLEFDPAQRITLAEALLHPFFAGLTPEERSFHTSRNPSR
Chain of Dual specificity tyrosine-phosphorylation-regulated kinase 1B (Homo sapiens) (Q9Y463 whole entry, looked up): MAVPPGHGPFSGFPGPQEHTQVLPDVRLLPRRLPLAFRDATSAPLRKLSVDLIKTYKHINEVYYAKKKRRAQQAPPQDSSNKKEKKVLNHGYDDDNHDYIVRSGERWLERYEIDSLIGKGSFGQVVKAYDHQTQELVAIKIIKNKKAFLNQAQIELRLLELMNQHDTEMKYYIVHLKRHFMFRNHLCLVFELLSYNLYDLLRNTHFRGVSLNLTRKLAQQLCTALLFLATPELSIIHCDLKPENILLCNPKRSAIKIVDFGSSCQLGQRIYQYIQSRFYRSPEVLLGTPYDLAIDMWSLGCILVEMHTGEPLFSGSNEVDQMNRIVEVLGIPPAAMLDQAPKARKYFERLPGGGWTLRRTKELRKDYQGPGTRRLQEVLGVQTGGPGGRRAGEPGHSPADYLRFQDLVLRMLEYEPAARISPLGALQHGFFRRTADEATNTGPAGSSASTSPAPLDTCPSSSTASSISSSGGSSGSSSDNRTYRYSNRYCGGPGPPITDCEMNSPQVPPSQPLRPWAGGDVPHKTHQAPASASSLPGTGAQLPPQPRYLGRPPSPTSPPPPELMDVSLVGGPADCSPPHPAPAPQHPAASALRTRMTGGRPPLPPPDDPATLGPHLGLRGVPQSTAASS
Chain of Mitogen-activated protein kinase 1 (Homo sapiens) (P28482 whole entry): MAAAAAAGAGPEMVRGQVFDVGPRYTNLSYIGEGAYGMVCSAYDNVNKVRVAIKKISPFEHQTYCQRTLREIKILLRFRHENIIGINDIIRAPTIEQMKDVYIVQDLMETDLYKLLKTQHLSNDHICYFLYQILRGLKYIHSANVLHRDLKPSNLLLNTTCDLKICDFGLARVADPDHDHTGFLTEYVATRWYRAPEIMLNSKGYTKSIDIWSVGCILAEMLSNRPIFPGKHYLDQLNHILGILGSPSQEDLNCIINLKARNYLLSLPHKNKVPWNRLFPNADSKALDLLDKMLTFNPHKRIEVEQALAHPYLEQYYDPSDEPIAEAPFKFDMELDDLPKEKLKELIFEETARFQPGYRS
Chain of Mitogen-activated protein kinase 3 (Homo sapiens) (P27361 whole entry): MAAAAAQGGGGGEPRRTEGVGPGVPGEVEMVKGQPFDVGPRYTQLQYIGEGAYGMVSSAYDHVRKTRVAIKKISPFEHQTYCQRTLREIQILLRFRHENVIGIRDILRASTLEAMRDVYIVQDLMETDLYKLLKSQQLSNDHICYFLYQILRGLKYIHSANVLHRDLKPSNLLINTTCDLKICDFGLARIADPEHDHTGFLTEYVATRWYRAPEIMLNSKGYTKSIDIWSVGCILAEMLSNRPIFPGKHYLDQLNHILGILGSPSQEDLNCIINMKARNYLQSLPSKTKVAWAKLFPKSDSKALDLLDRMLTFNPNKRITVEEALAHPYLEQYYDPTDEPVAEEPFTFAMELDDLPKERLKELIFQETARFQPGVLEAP

Turning to `Clc1ccc(-c2nn3ncccc3c2-c2ccnc(Nc3ccccc3)n2)cc1`, the inhibition was determined as 2.2% in experiment [1]; 2.68% in experiment [2]; 5.74% in experiment [3]; 1.65% in experiment [4]; 3.34% in experiment [5]; 1.34% in [6]. The inhibition was 0.66% in [7]; 1.79% in experiment [8]; 12.2% in [9]; 2.61% in experiment [10]; 26.2% in experiment [11]; 1.35% in experiment [12]. The inhibition is 3.25% in experiment [13]; 0.5% in experiment [14]; 2.83% in experiment [15]; 16.6% in [16]; 73.4% in experiment [17]; -0.11% in experiment [18]. Further, the values for the inhibition in [19] and in experiment [20] were 1.18% and -0.01%, respectively.
As to `CCOc1ccc2c(-c3ccnc(Nc4cccc(C(F)(F)F)c4)n3)cnn2n1`, the inhibition in [1] was 6.13%; in [2] it was -0.46%; in experiment [3], 6.48%; in experiment [4] it was 1.37%; in [5], 21%; in [6] it was 1.79%. The inhibition in experiment [7] amounted to 0.78%; in experiment [8] it was 12.1%; in experiment [9], 46.1%; in experiment [10] it was 5.68%; in [11] it was 33.6%; in experiment [12] it was 21.8%. Besides, the inhibition turned out to be 70% in experiment [13]; 10.3% in experiment [14]; 46.2% in experiment [15]; 1.84% in experiment [16]; 1.35% in [17]; 3.23% in experiment [18]. Further, the figures for the inhibition in [19] and in [20] were 3.31% and 2.89%, respectively.
For the compound `c1ccc(-c2nc3n(c2-c2ccc4c(c2)OCO4)CCC3)nc1`, the inhibition in experiment [1] amounted to 1.02%; in experiment [2] it was 1.52%; in experiment [3], 6.32%; in experiment [4] it was 1.24%; in [5] it was 5.19%; in [6] it was 1.61%. Besides, the inhibition in experiment [7] turned out to be 1.95%; in [8], 1.93%; in experiment [9], 5.52%; in experiment [10], 2.03%; in experiment [11], 6.89%; in [12] it was 0.04%. The inhibition was 0.44% in experiment [13]; -0.4% in experiment [14]; -0.33% in experiment [15]; 1.36% in experiment [16]; 1.96% in experiment [17]; -0.55% in experiment [18]. The inhibition in experiment [19] came out at 0.62%; in [20], 0.29%.
Consider `CN1CCC(n2cnc(-c3ccc(F)cc3)c2-c2ccnc(Nc3ccccc3)n2)CC1`, for which the inhibition in experiment [1] turned out to be 0.59%; in experiment [2], 1.28%; in experiment [3], 2.82%; in experiment [4] it was 0.22%; in experiment [5] it was 0.48%; in experiment [6], 1.36%. Further, the inhibition in experiment [7] turned out to be 3.27%; in experiment [8], 3.08%; in [9] it was 12.7%; in experiment [10], 4.95%; in [11] it was 34.3%; in experiment [12], 2.6%. For the same compound, the inhibition was 0.41% in experiment [13]; 0.08% in experiment [14]; 7.29% in experiment [15]; 28% in experiment [16]; 74.7% in experiment [17]; 2.4% in [18]. Moreover, the inhibition is 5.02% in [19] and 3.96% in experiment [20].
Turning to `CCn1c(-c2nonc2N)nc2c(C#CC(C)(C)O)nc(OC[C@H](N)c3ccccc3)cc21`, the inhibition in experiment [1] was determined as 0.92%; in experiment [2], 1.72%; in [3] it was 2.24%; in [4], 0.98%; in experiment [5], 2.57%; in [6], 3.62%. The inhibition in experiment [7] is 4.79%; in experiment [8], 36.8%; in experiment [9], 73.6%; in experiment [10] it was 30%; in [11], 71.2%; in experiment [12], -1.18%. Besides, the inhibition was 12.3% in experiment [13]; 3.08% in experiment [14]; 6.13% in experiment [15]; 7.43% in [16]; 9.81% in [17]; 2.37% in [18]. Also, the inhibition stood at 5.04% in experiment [19] and 3.72% in [20].
As to `c1cc(-c2cnn3nc(N4CCOCC4)ccc23)nc(NC2CC2)n1`, the inhibition was determined as 8.62% in experiment [1]; 7.48% in [2]; 40.4% in experiment [3]; 6.08% in experiment [4]; 35.8% in experiment [5]; 5.57% in [6]. Moreover, the inhibition came out at 32.8% in experiment [7]; 4.47% in experiment [8]; 26.4% in experiment [9]; 2.95% in experiment [10]; 18.2% in [11]; 3.36% in [12]. The inhibition in [13] was 29%; in experiment [14], 4.39%; in [15], 20.6%; in experiment [16], 5.03%; in experiment [17], 26.1%; in [18], 1.45%. Besides, the inhibition is 7.25% in experiment [19] and 4.13% in experiment [20].
For `[O-][S+]1CCN(Cc2ccc(-c3ccc4ncnc(Nc5ccc(OCc6cccc(F)c6)c(Cl)c5)c4c3)o2)CC1`, the inhibition in experiment [1] was 1.25%; in experiment [2], 4.05%; in experiment [3], 3.96%; in experiment [4], 0.06%; in experiment [5], 1.57%; in [6], 4.92%. The inhibition in experiment [7] is 4.13%; in [8], 3.26%; in experiment [9] it was 5.28%; in experiment [10] it was 3.06%; in experiment [11], 4.76%; in [12], -2.75%. Also, the inhibition in experiment [13] turned out to be 1.62%; in [14], 0.28%; in experiment [15], 0.6%; in experiment [16] it was 3.35%; in [17] it was 1.33%; in [18] it was 7.21%. The inhibition in experiment [19] came out at 6.45%; in experiment [20], 5.68%.
